This is a sample that favours compounds with a hit; in the whole collection about 6.2% have one here.
Lassa entry inh – inhibitors of Lassa virus binding or cell entry; 300,000 tested, 1.2% active; AID 540256; Potency, µM (titrated, usually from 37.9 µM), without a hit: at the top dose activity change, negative = inhibition, most hits filed as inhibitors; Lassa virus pseudotype entry inhibition, cell reporter; calls by dose curve; tested in HEK293 cells; further: potency means the concentration at half of the fitted maximal effect; nearly all actives have a fitted effect of over 50% in size
FMDV antiviral – foot and mouth disease virus antiviral activity; 410,000 tested, 1.2% active; AID 1159524; Potency, µM (doses to about 57.9 µM), for inactives: top-dose activity change, negative = inhibition, usual class: inhibitors; FMDV antiviral cell-based qHTS; calls by dose curve; tested in HEK293T cells; further: read-out not given here; potency means the concentration at half of the fitted maximal effect; nearly all actives have a fitted effect of over 45% in size
HCMV antiviral – blocks human cytomegalovirus replication; activity change, negative = inhibition, % at 57.5 µM; 410,000 tested, 4.5% active; HFF cells, HCMV-luciferase reporter, 72 h; stronger effect = lower value; AID 1259415; in the data active means activity change below about -60%; inconclusive means no clear call, values can overlap the other calls; inactive means above about -39%
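HFF cells seeded 16 h at 37C, treated with compounds, infected with luciferase-reporter HCMV at MOI 1 PFU/cell; luciferase read at 72 h post infection, normalized to buffer-only and Salinomycin controls.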
Marburg entry inh – inhibitors of Marburg virus binding or cell entry. Marburg virus pseudotyped entry inhibition, cell reporter. Potency, µM (doses to about 37.8 µM), for inactives: top-dose activity change, negative = inhibition, most hits filed as inhibitors. 300,000 tested, 1.8% active; calls by dose curve; tested in HEK293 cells; further: potency means the concentration at half of the fitted maximal effect
Numbers without * were called inactive; ? = inconclusive; . = not tested or not shown; + = active, no number; ! = a repeat was not active; [ ] = dose if it differs, or a comment. On the % scale 0 is the no-effect control and ±100 the full control effect.

SMILES | Lassa entry inh | FMDV antiviral | HCMV antiviral | Marburg entry inh
Cc1ccc2nc3c(c(Nc4ccc(C)c(C)c4)c2c1)CCC3 | ? | -12% | ? | .
Cc1ccc(NC(=O)c2ccc(NCCCN3CCOCC3)c([N+](=O)[O-])c2)cc1Cl | ? | 32µM* | ? | ?
COc1cccc(NC(=O)C2(C)CCN2CCc2ccccc2)c1 (stereo unspecified) | . | 0% | -16 | .
C#CCn1c(=NC(=O)c2cccs2)sc2cccc(OC)c21 | . | 5% | -98* | .
CCOC(=O)C(=O)Nc1nc(-c2ccc3c(c2)CCN3C(=O)C2CC2)c(C)s1 | 29%[46.1 µM] | 0% | 5 | 11%[46.1 µM]
C/C(=N\NC(=O)c1ccc(Cl)cc1)c1cccs1 | 3.5µM* | -48% | -5 | ?
O=c1[nH]c(CN2CCN(Cc3ccccc3)CC2)nc2scc(-c3ccccc3)c12 | ? | -6% | 14 | -21%[46.1 µM]
COCCn1c(=O)cnc2cnc(Nc3cccc(OC)c3)nc21 | . | -13% | . | .
O=C(CCCN1C(=O)/C(=C/c2ccccc2)SC1=S)NCCCn1ccnc1 | . | -12% | -98* | .
CCOC(=O)CC(NS(=O)(=O)c1ccc2[nH]c3c(c2c1)CCCC3)c1ccccc1Cl (stereo unspecified) | ? | 24% | -3 | .
Cc1cccc(Cl)c1NC(=O)N1CCN(c2ccnc3cc(Cl)ccc23)CC1 | . | ? | -65* | .
O=C(Nc1ccccc1N1CCOCC1)c1cc2c(s1)CCCCC2 | ? | 40% | -34 | ?
Cc1ccc(Cl)cc1NC(=O)CSc1nc(C)c(C)c(C)c1C#N | -3%[46.1 µM] | -26% | -85* | -34%[46.1 µM]
O=C(Nc1ccncc1)C1COc2ccccc2O1 (stereo unspecified) | 18% | -4% | -25 | -1%
N#Cc1cccc(NC(=O)N2CC[C@@]3(CCCN(C(=O)c4csnn4)C3)C2)c1 | . | 7% | . | .
CCN(CCCC(=O)c1ccc(F)cc1)CCc1ccccc1 | ? | 3% | -9 | 3.5µM*
Cc1nc(N)sc1-c1csc(Nc2ncccn2)n1 | 3% | 0% | -77* | ?
Cc1cccc(OCC(=O)Nc2ccc(N3CCN(C(=O)c4ccccc4)CC3)cc2)c1 | -11% | 28µM* | -36 | ?
O=CC1=C(c2ccccc2)Oc2ccccc2O1 | ? | ? | -94* | 7.9µM*
CCOc1ccc(CCNC(=O)C2CCN(C(=O)N3CC(CC)Oc4ccc(C)cc43)CC2)cc1 (stereo unspecified) | -17%[46.1 µM] | 28µM* | -21 | .
CC(CCc1ccccc1)NC(=S)NC(=O)c1ccco1 (stereo unspecified) | ? | -7% | -39 | 15%[46.1 µM]
CCCc1ccc(C(=O)NC(=O)c2ccccc2O)cc1 | 10µM* | ? | -89* | 8.9µM*
COC(=O)c1ccccc1NC(=O)Cn1nc(C(F)(F)F)c2c1CCCC2 | 14%[46.1 µM] | -28% | ? | ?
Cc1cc(C)n(C[C@@H]2CC(=O)N(c3cc(Cl)cc(Cl)c3)C2=O)n1 | . | . | . | 4%
COc1cc(CN2CCC3(CCC(CNC(=O)c4ccccc4)O3)CC2)cc(OC)c1 (stereo unspecified) | . | -10% | . | .
SMILES | Lassa entry inh | FMDV antiviral | HCMV antiviral | Marburg entry inh
Cc1cccc2nc(CNC(=O)CN3Cc4cc(Cl)ccc4OC(C)C3)cn12 (stereo unspecified) | . | -5% | . | .
Cc1ccc(N/C(N)=N/c2nc(C)cc(N3CCCCC3)n2)c(C)c1 | ? | 16µM* | ? | ?
O=C(Nc1nonc1-c1ccc(F)cc1)c1ccco1 | . | 3% | ? | .
CCCCOC(=O)NC1CCc2cc(OC)c(OC)c(OC)c2-c2ccc(SC)c(=O)cc21 (stereo unspecified) | ? | 0% | -80* | ?
O=C(NCCO)c1cc2c([nH]c3ccccc32)c(-c2ccccc2)n1 | -12% | -4% | 69 | -1%
CCN(CC)c1ccc(CNc2nc3ccccc3n2CCN2CCCCC2)cc1 | ? | 0% | -99* | ?
CC1CCCC(C)N1C(=O)CSc1nnnn1-c1cccc2c1CCCC2 (stereo unspecified) | -13% | ? | -38 | -16%
Cc1ccc2nc3c(c(Nc4ccc5c(c4)OCCO5)c2c1)CCC3 | 14µM* | -44% | -66* | ?
COc1ccccc1N=C(C)C1=C(O)CC(c2ccccc2)CC1=O (stereo unspecified) | ? | -27% | -84* | ?
Cc1cccc(NC(=O)N2CCN(C(=O)c3nsc4ccccc34)CC2)c1C | 1%[46.1 µM] | -20% | + | .
COC1=C(Nc2ccccc2OC)C(=O)c2ccccc2C1=O | 13% | -2% | 16 | 6%[46.1 µM]
Cc1nn(Cc2ccccc2)c(C)c1C(=O)NCC(c1cccs1)N1CCOCC1 (stereo unspecified) | -2% | -3% | 19 | 24%
Cc1ccc(NC(=O)c2noc3c2CCC3)cc1C | ? | -8% | 0 | ?
CC1CCC(NC(=O)c2ccc3c(c2)S(=O)(=O)c2ccccc2C3=O)CC1 (stereo unspecified) | . | 10% | -67* | .
Cn1c(=O)c2c(-c3ccccc3)n3c(c2n(C)c1=O)C(c1ccccc1[N+](=O)[O-])Nc1ccccc1-3 (stereo unspecified) | -12%[46.1 µM] | 0% | -20 | 6%[46.1 µM]
Cc1c(C(=O)N/N=C/C(C)C)[nH]c2ccc([N+](=O)[O-])cc12 | ? | -6% | -75* | 13%[46.1 µM]
COC(=O)Nc1nc(-c2ccccc2)c(C(=O)c2ccccc2)s1 | 3.2µM* | -15% | ? | ?
O=CNc1cc(-c2ccc(C(=O)NC3CC3)cc2)cn2c(-c3ccc(F)cc3)cnc12 | . | ? | -30 | .
COc1cccc(C(=O)Nc2ccc(NC(=O)C(C)(C)C)cn2)c1 | 7.1µM* | -69% | 7 | 13µM*
Cc1ccc(Cn2cc(C=O)c3ccccc32)cc1 | ? | -28% | -29 | 1.4µM*
CCC(CO)Nc1nc(CN2CCCCC2)nc2scc(-c3ccccc3)c12 (stereo unspecified) | -26%[46.1 µM] | -18% | -69* | ?
Cc1oc(-c2cccc(Cl)c2)nc1CN1CCC(C(=O)NCCCN2CCN(c3ccccc3F)CC2)CC1 | -9%[46.1 µM] | ? | -22 | 17%[46.1 µM]
CCOc1cc(CNC(=O)c2ccc3c(c2)nc2n3CCCCC2)ccc1OC | 6%[46.1 µM] | -8% | -14 | .
COC(=O)C[C@@H]1O[C@H]1[C@H](C)[C@@H](OC)C(C)C | . | . | . | -15%[14.2 µM]
Cc1ccc(C)c(S(=O)(=O)N2CCN(C(=O)C3CCN(c4ncnc5sc(C)c(C)c45)CC3)CC2)c1 | ? | ? | -67* | ?
O=C(c1ccoc1)N1CCN(c2cc(-c3ccccc3)nc3cc(-c4ccccc4)nn23)CC1 | . | 35µM* | -98* | .
CC(C)CN1CCC2(CC1)CCN(C(=O)c1csnn1)CC2 | . | 4% | . | .
